ERAP1 HTS inh = ERAP1 (human) enzyme inhibition. Q9NZ08. recombinant ERAP1, Leu-AMC fluorescence, 60 min. inhibition, % at 10.7 µM. 0.15% of 340,000 active. AID 652197;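 active = mean replicate inhibition of at least 30%, or all replicates individually reaching that 30% level; inactive = mean below 30% and not every replicate reaching it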
AF4-AF9 inh = MLL-AF4/AF9 protein interaction inhibition; AlphaScreen, biotin-AF4 peptide binding to FLAG-AF9; 0.47% of 350,000 active; inhibition, % at 10 µM; P42568;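 active = every replicate reaching a set inhibition limit, whatever the replicate mean, cut at about 25% in these data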
Target sequence (P42568 whole entry, looked up): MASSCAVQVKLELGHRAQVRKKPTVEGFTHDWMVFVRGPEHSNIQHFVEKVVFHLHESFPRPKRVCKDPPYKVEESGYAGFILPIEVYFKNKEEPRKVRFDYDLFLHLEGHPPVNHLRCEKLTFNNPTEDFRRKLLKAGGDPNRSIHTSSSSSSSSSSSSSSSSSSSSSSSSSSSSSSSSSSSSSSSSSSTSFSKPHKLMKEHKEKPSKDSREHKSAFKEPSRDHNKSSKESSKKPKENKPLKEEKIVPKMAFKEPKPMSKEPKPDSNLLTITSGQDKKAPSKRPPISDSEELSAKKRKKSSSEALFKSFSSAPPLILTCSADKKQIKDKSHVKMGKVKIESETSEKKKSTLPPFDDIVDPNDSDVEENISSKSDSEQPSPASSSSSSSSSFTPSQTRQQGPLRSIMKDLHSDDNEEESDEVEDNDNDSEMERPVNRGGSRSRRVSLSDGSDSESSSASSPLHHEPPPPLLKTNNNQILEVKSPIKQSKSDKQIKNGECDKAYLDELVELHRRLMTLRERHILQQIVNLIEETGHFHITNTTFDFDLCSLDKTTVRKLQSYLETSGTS
FGF22 binding = FGF22 (human) thermal shift binding. Q9HCT0. 1.5% of 340,000 active. recombinant FGF22 thermal shift, SYPRO orange fluorescence; percent of sucrose octasulfate shift, DMSO zero. activity (Tm shift, normalised), % at 9.99 µM;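 active = mean Tm shift, scaled 0 neutral to 100 positive control, at about 1.3% or above, every replicate too, limit read from the data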
DENV2 CPE = DENV2-induced cell death inhibition | DENV2-infected cells, cytopathic effect rescue, plate reader | CPE inhibition, % at 9.99 µM | 1.7% of 350,000 active; in the data active = CPE inhibition above about 20%, passing the limit was not always enough; tested in BHK-21 cells
RAD52 anneal inh = RAD52 (human) annealing inhibition; 0.46% of 360,000 active; AID 651710; inhibition, % at 18.7 µM; P43351; recombinant RAD52 DNA annealing, FRET fluorescence;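 active = every replicate showing at least 50% inhibition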
Numbers stand for hits; 0 = inactive; ? = inconclusive; - = no result shown; ! = not active in a repeat. In the library only some 4% were active in any assay of this set; here they are far more common.

SMILES	ERAP1 HTS inh	AF4-AF9 inh	FGF22 binding	DENV2 CPE	RAD52 anneal inh
Cc1cccc(-c2ccc([C@H]3[C@H](CO)N4C(=O)CN(C(=O)Cc5ccccn5)C[C@@H]34)cc2)c1	0	0	-	0	0
Cc1ccc(NC(=O)N2CCCC2C(=O)NCC2CCCO2)cc1 (centres undefined)	0	0	43.2	0	0
COc1cccc(OC)c1Nc1nc(C)nc2c1nnn2Cc1ccccc1Cl	0	0	0	60.3	0
CCCNC(=O)Nc1ccc2c(c1)C(=O)N(C)C[C@H](OC)[C@H](C)CN(C)[C@H](C)CO2	0	0	0	38.3	0
Cc1ccc(CN2C(=O)CN(S(C)(=O)=O)CC2(C)C(=O)NC(C)C)cc1 (centres undefined)	-	0	0	0	0
Cc1noc(C)c1S(=O)(=O)Nc1ccc2c(c1)CC(=O)N([C@@H](C)CO)C[C@@H](C)[C@H](CN(C)Cc1ccc(C(=O)Nc3ccccc3N)cc1)O2	0	0	0	0	0
CCN(CC)CCNC(=O)c1ccc(NC(=O)c2ccc(S(=O)(=O)N(C)c3ccccc3OC)cc2)cc1	0	0	0	0	0
Cc1cc(-c2onc(C)c2C(N)=O)no1	0	0	0	0	0
CCCNC(=O)c1onc(CSc2ccc(F)c(F)c2)c1C(=O)NCCC	0	0	36	0	0
COc1ccc(S(=O)(=O)N(C)C[C@@H]2Oc3ccc(NC(=O)CCC(F)(F)F)cc3CC(=O)N([C@@H](C)CO)C[C@@H]2C)cc1	0	0	0	41.6	0
Cc1ccc(S(=O)(=O)N(C)C[C@H]2Oc3c(NC(=O)Nc4cccc5ccccc45)cccc3C(=O)N([C@H](C)CO)C[C@@H]2C)cc1	0	0	0	35	0
CO[C@H]1CC[C@H]2CCOc3c(C#N)cccc3C(=O)N(C)[C@H](C)C(=O)N(C)C[C@@H]1O2	0	0	0	0	0
COc1cc2cc(CCOC(=O)CCCC(=O)O)oc(=O)c2cc1OC	0	0	0	0	0
CC(C)NC(=O)Nc1cccc2c1O[C@H](CN(C)C(=O)Nc1ccc(F)cc1)[C@H](C)CN([C@@H](C)CO)C2=O	0	0	0	0	0
CCNC(=O)C[C@@H]1CC[C@@H]2[C@@H](COc3ccc(NC(=O)c4ccccc4Cl)cc3C(=O)N2C)O1	-	-	0	0	-
COc1ccc(S(=O)(=O)N(C)C[C@@H]2Oc3ccc(NC(=O)Nc4c(C)noc4C)cc3C(=O)N([C@@H](C)CO)C[C@@H]2C)cc1	0	0	0	0	0
C[C@H](CO)N1C[C@H](C)[C@@H](CN(C)C(=O)NC2CCCCC2)Oc2ccc(NC(=O)CCCCCC(=O)Nc3ccccc3N)cc2C1=O	-	0	0	-	-
CC(=O)N(c1ccccc1C)S(=O)(=O)c1ccc(Cl)cc1	0	0	43	0	0
C[C@H](CO)N1C[C@H](C)[C@H](CN(C)CC2CCCCC2)Oc2ccc(NC(=O)Nc3ccc4c(c3)OCO4)cc2CC1=O	0	0	0	34	0
CC(C)C#Cc1cnc2c(c1)C(=O)N([C@@H](C)CO)C[C@H](C)[C@H](CN(C)C(=O)Cc1ccncc1)O2	0	0	0	0	0
COCc1cc(SC2CCCCC2)nc(C)n1	0	0	43.2	0	0
O=C(C[C@@H]1CC[C@@H]2[C@H](COC[C@H](O)CN2C(=O)c2ccccc2)O1)Nc1ccc(-c2ccccc2)cc1	0	0	-	44.3	0
CN(Cc1ccccc1)C(=O)c1nc2ccccn2c1CNCCCOc1cccnc1	0	0	0	0	0
O=C(C[C@H]1C[C@@H]2c3cc(NC(=O)C4CCC4)ccc3O[C@@H]2[C@H](CO)O1)NCc1cc(F)ccc1F	0	0	0	0	0
CN(C)c1ccc2c(c1)[C@@H]1C[C@H](CC(=O)N3CCCCC3)O[C@H](CO)[C@@H]1O2	0	0	-	0	0
SMILES	ERAP1 HTS inh	AF4-AF9 inh	FGF22 binding	DENV2 CPE	RAD52 anneal inh
C[C@H]1CN([C@@H](C)CO)C(=O)c2cccc(NS(=O)(=O)c3ccc(F)cc3)c2O[C@H]1CN(C)C(=O)Nc1cccc2ccccc12	0	0	0	0	0
C#CCNc1cc(-c2ccccc2)nc2ncnn12	0	0	44	?	0
O=C(NC1CCCC1)N[C@H]1C=C[C@@H](CC(=O)N2CCOCC2)O[C@@H]1CO	0	0	0	35.8	0
COc1cccc(-c2ccc3c(c2)[C@@H]2[C@@H](CCN2C(=O)C2CCCCC2)[C@H](CO)N3)c1	0	36	-	0	0
CCS(=O)(=O)N1CCC(C(=O)NCc2ccc(OC)cc2)CC1	0	0	43	0	0
O=C(C1CCCC1)N1CCC(CC2CC(c3cccc(Br)c3)=NO2)(C(=O)NCC2CCCCC2)CC1 (centres undefined)	0	0	0	53	0
COc1ccc([N+](=O)[O-])cc1N(CC(=O)Nc1ccccc1C(=O)N1CCCC1)S(C)(=O)=O	0	0	43.5	0	0
C[C@@H]1CN([C@H](C)CO)C(=O)Cc2cc(NC(=O)Nc3cccc4ccccc34)ccc2O[C@H]1CN(C)Cc1ccc(C(F)(F)F)cc1	0	0	0	0	0
Cc1ccc(S(=O)(=O)N2c3ccccc3CC2C)cc1 (centres undefined)	0	0	-	0	0
COc1ccc(NC(=O)Nc2ccc3c(c2)C(=O)N([C@H](C)CO)C[C@H](C)[C@@H](CN(C)C(=O)Cc2ccccc2)OCCCC[C@@H](C)O3)cc1	0	0	0	68.4	0
Cc1nc(SCC(=O)c2cc3ccccc3oc2=O)c(C#N)c(-c2cccs2)c1C(=O)Nc1ccccc1	0	0	43	0	0
OC[C@H]1[C@H](c2ccc(C#Cc3ccccc3F)cc2)[C@H]2CN(CC3CCOCC3)CCCCN21	0	0	0	0	0
Cc1ccc(C(NC(=O)N2CCOCC2)C(Cl)(Cl)Cl)cc1F (centres undefined)	0	0	0	-	0
CC1(C)CCN2CCC(C)(C)c3c(O)ccc1c32	0	25.7	0	0	0
O=C(OC(C(=O)NCc1ccccc1)c1ccco1)c1ccccc1 (centres undefined)	0	0	0	38.0	0
CO[C@H]1CN(C)C(=O)c2ccc(NS(=O)(=O)c3ccc(C)cc3)cc2OC[C@H](C)N(C)C[C@H]1C	0	0	0	0	0
OC[C@@H]1[C@@H](c2ccc(C#Cc3ccccc3F)cc2)[C@H]2CN(CC3CCOCC3)CCCCN12	0	0	0	0	53
CCS(=O)(=O)Nc1ccc2c(c1)C(=O)N(C)C[C@H](OC)[C@H](C)CN(C(=O)C1CC1)[C@H](C)CO2	0	0	0	0	0
O=C(C[C@H]1C=C[C@H](NC(=O)c2cccc(F)c2)[C@@H](CO)O1)NCCN1CCCC1	0	0	0	?	0
CCOC(=O)N1CCN(Cc2c(NC(=O)c3ccco3)sc(C)c2C)CC1	0	0	44	?	0
CCC(C)NC(=S)N1CCN(Cc2ccc3c(c2)OCO3)CC1 (centres undefined)	0	0	43.0	0	0
CN(C)c1ccc2c(c1)[C@H]1C[C@H](CC(=O)NCCN3CCCCC3)O[C@H](CO)[C@H]1O2	0	0	0	0	56
Fc1ccc(C(CNC(=S)NC2CCCCC2)N2CCOCC2)cc1 (centres undefined)	0	0	43.1	-	0
COc1ccc(NC(=O)N2CCCCN3[C@H](CO)[C@H](c4ccc(C#Cc5ccccc5)cc4)[C@H]3C2)cc1	0	0	0	0	95.0
